Data as given in PubChem BioAssay (NCI).
This is part of a sample that, as a whole, favours compounds with a hit. Of some 83,000 tested, about 20% had one in any assay.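 Method: cells in 96-well plates; compound added at one concentration; 48 h incubation; percent growth measured; values under 10 scored active.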 Unmarked numbers belong to inactive results. Activity calls are given as the source filed them.

System: HL-60(TB) leukemia
Experiment: NCI-60 one-dose screen, 48 h (100 = growth as untreated, 0 = no growth, -100 = all killed)
Details: 10 µM unless noted

With `CC(=O)c1ccc(Nc2nc(SCC(C)C)nc(-c3ccc(F)cc3)c2C#N)cc1` as the molecule, how does the growth read?
The growth was 103%.

`CCOC(=O)Nc1ccc(-c2nc(-c3cccc(O)c3)c(-c3ccnc(Br)c3)[nH]2)cc1` was tested. Which growth did it give?
The growth was -11.1% (active).

How did the growth turn out when `O=S(=O)(NCCCNc1nccc(-c2[nH]c(-c3ccccc3)nc2-c2ccc(Cl)c(O)c2)n1)c1ccc(Br)cc1` was run?
Its growth is 13.1%.

How did the growth turn out when `COc1c(N2CC3CCCNC3C2)c(F)cc2c(=O)c(C(=O)N/N=C/c3ccc(Br)cc3)cn(C3CC3)c12` (stereo unspecified) was run?
The growth was 84%.

Which growth does the source give for `COc1ccc2[nH]cc(-c3nc(N)nnc3-c3cn(C)c4ccc(Br)cc34)c2c1` here?
Its growth is -26.6% (active).

For `C#C[C@]1(O)CC[C@H]2[C@@H]3CC=C4c5sc(Nc6ccc(Cl)cn6)nc5CC[C@]4(C)[C@H]3CC[C@@]21C`, which growth is on record?
The growth was 6.4% (active).
